The list is not random: actives were taken first. Their share in the collection is about 4.8%.
hcDAF12 agonist: H. contortus DAF-12 nuclear receptor activators, primary screen, cell-based, luminescence, HEK293, lit1-tk-luc reporter; 1.4% of 370,000 active; activation, % at 6.8 µM; HEK293 hcDAF-12 lit1-tk-luc reporter; 0% DMSO, 100% Δ7-dafachronic acid;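 active = activation above the mean of all tested compounds plus 3 SD, cut at about 5.5% in these data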;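 note: 100% = response to 3 µM Δ7-dafachronic acid high control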
SMARCA2 activ: SMARCA2 (BRM) function activators, primary screen, cell-based, luminescence, high throughput. MG213 cells, MMTV-luciferase reporter, dexamethasone, overnight. activation, % at 9.1 µM. AID 652017, 2013. 1% of 370,000 active; in the data active = activation above about 7.8%;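 note: 0% = vehicle wells and 100% = reference activator wells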
hgDAF12 agonist: H. glycines DAF-12 receptor agonists, primary screen, cell-based, luminescence, HEK293, GAL4 fusion, UAS-luciferase; Nuclear hormone receptor DAF-12 (Heterodera glycines), GAL4 fusion; HEK293 GAL4-hgDAF12 UAS-luciferase reporter, agonist luminescence; normalized to butyrate control; activation, % at 6.8 µM; 1.8% of 370,000 active; AID 687014, 2013;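 active = activation above a cutoff set at the mean of all screened compounds plus 3 SD, cut at about 10% in these data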;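 note: 0% = DMSO wells and 100% = sodium butyrate wells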
DAX1 inh-1: DAX1 (NR0B1) inhibitors on StAR promoter, primary screen, cell-based, luminescence, SF-1 (NR5A1), full-length DAX-1; HEK293T StAR-luciferase reporter, SF-1/DAX-1 repression relief; inhibition, % at 6.8 µM; 1.1% of 370,000 active;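 active = inhibition above the mean over all tested compounds plus 3 SD, cut at about 3.6% in these data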;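 note: 0% = DAX-1 cells with DMSO and 100% = cells lacking DAX-1 with DMSO; higher inhibition means more luminescence from relief of DAX-1 repression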
DAX1 inh-2: DAX1 (NR0B1) inhibitors, primary screen, cell-based, HEK293, Gal4-DAX1, luciferase luminescence; 0.99% of 340,000 active; AID 504766, 2011; HEK293 Gal4-DAX1 luciferase reporter; inhibition, % at 6.75 µM; Nuclear receptor subfamily 0 group B member 1 (Homo sapiens), P51843;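 active = inhibition above the mean over all tested compounds plus 3 SD, cut at about 4.2% in these data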;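 note: 0% = DAX1-transfected cells with DMSO and 100% = empty-vector control cells with DMSO; inhibition shows as a rise in luminescence from relieved DAX1 repression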
Target sequence (P51843 207-470 limits assumed): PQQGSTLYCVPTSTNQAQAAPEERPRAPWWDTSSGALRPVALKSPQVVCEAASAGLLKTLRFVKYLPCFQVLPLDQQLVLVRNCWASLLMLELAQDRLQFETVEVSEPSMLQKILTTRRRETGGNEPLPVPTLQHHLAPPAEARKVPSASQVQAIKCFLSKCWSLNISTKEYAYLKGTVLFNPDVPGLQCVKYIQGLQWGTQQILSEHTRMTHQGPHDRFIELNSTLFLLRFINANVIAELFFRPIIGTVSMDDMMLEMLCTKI
ssDAF12 agonist: S. stercoralis DAF-12 nuclear receptor activators, primary screen, cell-based, luminescence, HEK293, GRIP1 co-expression, lit1-tk-luc | HEK293 ssDAF-12/GRIP1 lit1-tk-luc reporter; % of 3 µM dafachronic acid response | AID 652126, 2013 | 1% of 370,000 active | activation, % at 6.8 µM | Nuclear hormone receptor DAF-12 (Strongyloides stercoralis);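 active = activation above the mean over all tested compounds plus 3 SD, cut at about 0.9% in these data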;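 note: 0% = DMSO-only wells and 100% = 3 µM delta7-dafachronic acid wells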
SMARCA2 conf: SMARCA2 (BRM) function activators, confirmation, cell-based, luminescence, triplicate; shares compounds with SMARCA2 activ; MG213 cells, MMTV-luciferase with dexamethasone, overnight; MG213 cells expressing E1A, Rb sequestered; DMSO wells 0%, reference activator 100%; activation, % at 9.1 µM; 30% of 3,500 active;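 active = activation above its plate's cutoff, the mean activation of tested wells plus 3 SD, cut at about 7.9% in these data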
GAL4-VP16 Luc: GAL4-VP16 luciferase reporter activation, counter-screen for SMARCA2 (BRM) activator project, cell-based, pG5luc, luminescence, high throughput. shares compounds with SMARCA2 activ. HEK293 GAL4-VP16 pG5luc reporter; scaled: DMSO wells 0%, SAHA wells 100%. activation, % at 9.1 µM. 41% of 3,500 active. AID 686939, 2013;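 active = activation above the solvent-only control well mean plus 3 SD, averaged across control plates, cut at about 5.2% in these data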
* = called active by the depositor; . = not tested or not shown.

SMILES | hcDAF12 agonist | SMARCA2 activ | hgDAF12 agonist | DAX1 inh-1 | DAX1 inh-2 | ssDAF12 agonist | SMARCA2 conf | GAL4-VP16 Luc
O=C(N[C@H]1CC[C@@H]2SC[C@@H](C(=O)O)N2C1=O)OCC1c2ccccc2-c2ccccc21 | -1 | 0 | 0 | -1 | . | -1 | . | .
Cc1ccc(S(=O)(=O)N2CC3=C(c4ccccc4)CC4(C)C(=O)C(C)(C)CC4=C3C2)cc1 (configuration not stated) | 1 | -4 | 0 | 0 | . | -1 | . | .
CCCn1nnc(NC(=O)c2ccccc2Cl)n1 | 3 | 3 | 6 | 1 | 2 | -1 | . | .
O=[N+]([O-])c1ccc2[nH]c(=S)[nH]c2c1 | -1 | 10* | -2 | 0 | -2 | -1 | 11* | 0
COc1ccc(COc2cccc(C=O)c2)cc1 | 2 | 5 | 10 | 1 | -2 | 0 | . | .
Cc1ccccc1Cn1c([N+](=O)[O-])cnc1C | -1 | 9.9* | -1 | 0 | 1 | -1 | -2 | 0
COc1ccccc1Cc1c(-c2ccccc2)nc2ccc(Br)cn12 | 5 | 0 | 8 | 3 | . | 0 | . | .
O=C(N/N=C/c1cccc(O)c1)c1csc2ccccc12 | -1 | 5 | 2 | 0 | 2 | -1 | . | .
COc1ccc(-c2ccc(SCC(=O)N3c4ccccc4CC3C)nn2)cc1OC (configuration not stated) | -1 | 13* | 0 | 0 | -2 | -2 | 2 | 4
COC1=C[C@H](C(=O)NCCNC(C)=O)[C@@]2(C)Cc3ccccc3[C@H]2CC1=O | -2 | -3 | -4 | 0 | . | -1 | . | .
COc1ccc(CCNCCC(=O)Nc2c(C)cc(C)cc2C)cc1OC | 4 | 9.0* | -2 | 0 | 0 | -1 | 5 | 1
Cn1c(CNC(=O)C2CCCCC2)cc2ccccc21 | 1 | 8.2* | 1 | 0 | 0 | -1 | -1 | 0
COc1ccc(-c2csc3nc(C)n(-n4cccc4)c(=O)c23)cc1OC | 0 | 9.1* | -1 | 0 | -1 | -1 | -2 | 2
COc1ccc(C(NC(=O)c2ccco2)c2ccc(OC)c(OC)c2)cc1OC | -3 | 9.0* | 0 | 0 | -2 | -1 | -1 | 1
CC(C)(C)c1ccc(C(=O)Nc2ccc(NC(=O)c3ccco3)cc2)cc1 | -2 | -1 | -2 | -1 | 0 | -2 | . | .
COc1cc(/C=C/C(=O)O)cc(OC)c1 | . | . | . | . | 2 | . | . | .
Cc1ccc(NC(=O)CSc2nnc(-c3cnccn3)n2Cc2ccco2)cc1 | -3 | 23* | -4 | -1 | 0 | -1 | -4 | 0
S=C(Nc1ccc(Cl)cc1Cl)Nc1ccccc1Oc1ccccc1 | . | . | . | . | 2 | . | . | .
O=C(O)c1cc(-c2ccc3ccccc3n2)nc2ccccc12 | 6 | 13* | 6 | 1 | -1 | 0 | 3 | 7.7*
C=C(C)CC(NCc1ccco1)c1ccc(OC)cc1 (configuration not stated) | 1 | 1 | 0 | -1 | -1 | -1 | . | .
COc1ccc(N2CCN(c3cncc(C)n3)CC2)cc1 | 1 | 8.2* | 2 | 0 | . | -1 | -1 | 2
CCOC(=O)/C(=N/Nc1ccccc1)c1csc(Nc2ccccc2)n1 | -2 | -5 | 0 | 0 | 0 | -2 | . | .
Cn1sc(NC(=O)c2ccc(Cl)cc2)nc1=O | 3 | 8.4* | 3 | 1 | 0 | 0 | 3 | 11*
N#CCCN(CCCN1CCOCC1)CN1C(=O)c2ccccc2C1=O | -1 | 8.1* | 0 | 1 | 1 | 0 | -2 | 1
CCCN(C(=O)C1CCCN(c2ncnc3c2nc2n3CCCCC2)C1)c1ccccc1C (configuration not stated) | -3 | 0 | -4 | -2 | . | -1 | . | .
SMILES | hcDAF12 agonist | SMARCA2 activ | hgDAF12 agonist | DAX1 inh-1 | DAX1 inh-2 | ssDAF12 agonist | SMARCA2 conf | GAL4-VP16 Luc
COc1ccc(-n2ncc3c2CC(C)(C)CC3NC(=O)Cc2nonc2C)cc1 (configuration not stated) | -1 | 8.0* | -2 | 0 | 0 | -1 | 2 | 0
Cc1ccc(C(=O)NC2=NCCS2)cc1 | 3 | 8.8* | 9 | 3 | . | 0 | 7 | 13*
COC(=O)[C@H](CC(C)C)N(Cc1cn(Cc2ccccc2)nn1)S(=O)(=O)c1ccccc1Br | -2 | -4 | 1 | -1 | . | -2 | . | .
COc1ccc(CCC[C@@H](CCC(=O)N(c2ccccc2)c2ccccc2)CCc2ccccc2)cc1 | -2 | -3 | 2 | 0 | . | -2 | . | .
CCc1ccc(/C=C2\Oc3ccc(C(=O)OC)cc3C2=O)cc1 | 0 | 10* | 2 | 0 | 2 | -1 | 3 | 6.5*
Cc1cc(NC(=S)Nc2ccc(C)c(Cl)c2)n[nH]1 | 0 | 8.3* | 8 | 2 | 2 | -1 | 10* | 6.9*
COc1ccc(OCC2CN(Cc3ccccc3)S(=O)(=O)CCO2)cc1 (configuration not stated) | -1 | -3 | -4 | 0 | . | 0 | . | .
COc1ccc(-c2cnc3c(NC=O)cc(-c4ccc(C(=O)N5CCOCC5)cc4)cn23)cc1OC | -2 | 12* | 1 | 0 | . | -1 | 6 | 2
Cc1cccc(-c2cc3nc(C)cc(=O)n3[nH]2)c1 | 5 | 9.2* | 7 | 2 | 1 | 1 | 5 | 6.7*
O=[N+]([O-])c1cc(Cl)ccc1NCCNS(=O)(=O)c1ccccc1 | -1 | 16* | 0 | 1 | 1 | -2 | -1 | 1
COC(=O)[C@]12C[C@H](CC(=O)NCCCN3CCCC3=O)C(=O)N(Cc3ccc4c(c3)OCO4)C1=C[C@H](C(C)(C)C)O[C@@H]2C | 0 | -1 | -1 | 0 | . | -1 | . | .
CCCc1ccc(OCc2ccc(C(=O)N3CCSCC3)o2)cc1 | 2 | 8.3* | 8 | 2 | 0 | 0 | 4 | 7.4*
COC(=O)C12C=C3CC(c4ccc(C(F)(F)F)cc4)=C3C(=O)N1Cc1[nH]c3ccccc3c1C2 (configuration not stated) | 0 | 1 | -8 | -4 | . | -1 | . | .
